Shown is part of a subset that was picked to be rich in hits.
Tgondii IFNg: blocks Toxoplasma gondii growth in the presence of IFN-gamma | activity change, negative = inhibition, % (no concentration beside the values) | 69,000 tested, 3.8% active | AID 1259416 | Toxoplasma gondii growth in IFN-gamma-treated host cells; stronger effect = lower value; in the data active = activity change below about -70%, passing the limit was not always enough;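 also: host cells are HeLa cells infected with Toxoplasma gondii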
* marks the source's active call; other numbers are inactive results; i = inactive; ! = repeats disagree.

SMILES | Tgondii IFNg
Cc1ccc(C(C(=O)NC2CCCCC2)N(C(=O)c2ccco2)c2ccc(C)c(C)c2)o1 (stereo not given) | 96
Cc1cc(C)c2nc(C)cc(C(=O)Nc3ccccc3-c3ccccc3)c2c1 | -30
O=C1CC(c2cccnc2)C2(CCN(Cc3ccoc3)CC2)N1 (stereo not given) | -24
Cc1cc(C(=O)N2CCCC(C(=O)c3ccc(-c4ccccc4)c(F)c3)C2)nc(C)n1 (stereo not given) | 0
COc1ccc(C#Cc2cccc(-c3nc(C(=O)Nc4ccc(-c5ccccc5)cc4)cc4c3[C@@H](CCO)N(S(=O)C(C)(C)C)C4)c2)cc1OC (stereo not given in full) | -71*
Cc1cnc(CNC(=O)[C@H]2CO[C@@H]3CCN(C)C[C@@H]3C2)cn1 | -6
CCc1ccc2oc(=O)cc(CN3CCN(Cc4nc(-c5ccc(Cl)cc5)oc4C)CC3)c2c1 | -2
CCN1C(=O)CCc2cc(C(=O)N3CCCCC3)ccc21 | 18
CC(=O)NCc1cnc(C2CCCN2CC(=O)Nc2nccs2)cc1C(F)(F)F (stereo not given) | -12
Cc1cc(OCc2nc3ccccc3[nH]2)ccc1C(C)C | -87*
CC(=O)Nc1ccc(NC(=O)CN2C(=O)CCc3cc(S(=O)(=O)N4CCC(C)CC4)ccc32)cc1 | 23
Cc1nnnn1-c1cccc(C(=O)N2CCC(O)(CN(C)C)C2)c1 (stereo not given) | -45
Cc1cc(C)n(Cc2nc(-c3ccc(NC(=O)c4ccc(F)c(F)c4)cc3)oc2C)n1 | 45
CCCc1nc(N(C)Cc2ccno2)c2cnn(C)c2n1 | -42
Cc1ccc(NC(=O)c2nc(Nc3ccccc3)c3ccccc3n2)cc1 | -6
CC(NCCC(c1ccccc1)c1ccccc1)c1ccccc1 (stereo not given) | -82*!
Cc1ccc(C(=O)N2CCC3(CC2)CC(Oc2cccnc2)C3)cc1 | -19
CN1C(=O)c2cc(NC(=O)Cc3cccs3)ccc2OC[C@@H]2O[C@H](CC(=O)NCC3CCCCC3)CC[C@@H]21 | -78*
c1ccc(Cc2nc(CCOc3ccccc3)n[nH]2)cc1 | 164
O=c1c2c3c(sc2ncn1CCc1n[nH]c2c1CCCC2)CNCC3 | -3
C[C@@H]1CN([C@@H](C)CO)C(=O)c2cccc(NC(=O)c3nc4ccccc4s3)c2O[C@@H]1CN(C)C(=O)Nc1ccc2c(c1)OCO2 | -43
CCOc1ccc(CCNc2nc(-c3ccc(OC)cc3)nc3ccccc23)cc1OCC | 14
CCN(Cc1cncn1C)c1ccc(N2CCCCC2)c(C(F)(F)F)c1 | -48
O=C(Nc1cnn(-c2ncncc2N2CCCCC2)c1)C1CCCCC1 | -80*
Cc1cccc(-n2cc(CN(C)C(=O)C(=O)c3ccco3)cn2)c1 | 18
SMILES | Tgondii IFNg
O=c1[nH]c(=O)n([C@H]2C[C@H](O)[C@@H](CO)O2)cc1Br | -45
Clc1ccc(C2C=C(c3ccccc3)Nc3ncnn32)cc1 (stereo not given) | -85*
C=CCn1c(=O)c(C(=O)Nc2ccc(N(C)C)cc2)c(O)c2ccccc21 | i
Cc1oc(-c2ccc(C(=O)NCCc3ccc(Cl)cc3)cc2)nc1CN1CCc2ccccc21 | -64
COc1ccccc1C(=O)Nc1ccc(-c2nc(-c3ccc(C)cc3)co2)cc1 | -55
CCn1c(SCc2nc(-c3ccc(OC)cc3)oc2C)nc(=O)c2c(C(=O)OC)cc(C)nc21 | i
CN1CCCC(CC2c3ccccc3Sc3ccccc32)C1 (stereo not given) | -11
Cc1nc(-c2cn(C(C)C)c3ncccc23)sc1C(=O)N1CCCCC1C (stereo not given) | -106*
O=C(NCCCn1ccnc1)Nc1c[nH]c2cc(Cl)ccc2c1=O | 306
CO[C@@H]1CN(C)C(=O)c2cc(NC(=O)C3CC3)ccc2OC[C@H](C)N(Cc2cc(F)ccc2F)C[C@@H]1C | -59
CN1CCC(N2CCOC(CCNS(=O)(=O)C3CC3)C2)CC1 (stereo not given) | 5
Cn1cc(CCC(=O)N2CCC(c3n[nH]c(=O)n3-c3ccccc3)CC2)cn1 | 15
COc1ccc(-c2cc(-c3ccccc3)c(C)c(-c3ccccc3)n2)cc1 | -50
CC(C)(C)c1ccc2c(c1)OCCOCCOCCOCCO2 | -21
O=S(=O)(Nc1ccccc1N1CCOCC1)c1cc(Cl)sc1Cl | -85*
Cc1ccc2c(n1)N(CC1CC1)CCN(C(=O)c1cscn1)C2 | -23
CC(C)C(=O)Nc1cc(N2CC(C(=O)O)CC2=O)ccc1F (stereo not given) | -1
O=C(Nc1nc(-c2ccccc2)cs1)C1CCCN1C(=O)OCc1ccccc1 (stereo not given) | 107

Source: PubChem BioAssay (Broad Institute)
